TDP1 inh = qHTS Assay for Inhibitors of Tyrosyl-DNA Phosphodiesterase (TDP1) | 350,000 tested, 0.28% active | Tyrosyl-DNA phosphodiesterase 1 (Homo sapiens), Q9NUW8 | recombinant TDP1, AlphaScreen DNA substrate cleavage | Potency, µM (doses to about 130 µM), without a hit: top-dose activity change, negative = inhibition, usual class: inhibitors; further: potency means the concentration at half of the fitted maximal effect; on the % scale 0 is the no-effect control and ±100 the full control effect; nearly all actives have a fitted effect of over 40% in size
Target sequence (Q9NUW8 whole entry, looked up): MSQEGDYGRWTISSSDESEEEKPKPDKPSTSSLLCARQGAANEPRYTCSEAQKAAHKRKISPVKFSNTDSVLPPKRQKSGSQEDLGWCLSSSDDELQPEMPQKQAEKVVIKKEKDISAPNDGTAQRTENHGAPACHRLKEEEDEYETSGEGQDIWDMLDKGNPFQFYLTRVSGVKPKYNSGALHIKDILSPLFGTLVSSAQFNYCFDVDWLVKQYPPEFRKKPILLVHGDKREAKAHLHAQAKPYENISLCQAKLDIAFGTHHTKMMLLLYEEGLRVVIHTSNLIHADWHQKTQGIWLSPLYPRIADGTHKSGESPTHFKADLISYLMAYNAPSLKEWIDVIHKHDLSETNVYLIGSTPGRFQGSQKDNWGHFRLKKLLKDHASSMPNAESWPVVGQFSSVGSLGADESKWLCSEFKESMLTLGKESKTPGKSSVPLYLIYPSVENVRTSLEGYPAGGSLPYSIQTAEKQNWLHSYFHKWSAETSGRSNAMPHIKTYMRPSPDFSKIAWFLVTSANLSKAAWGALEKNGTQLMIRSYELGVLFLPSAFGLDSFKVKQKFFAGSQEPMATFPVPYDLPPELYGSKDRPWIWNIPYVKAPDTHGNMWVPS
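Compounds were preincubated with Tdp1 (1 nM final) for 15 min at room temperature before substrate (15 nM final) started a 5 min reaction; beads (10 ug/ml final) were then added for 10 min before AlphaScreen detection.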
IL-1B inflam inh = qHTS for Inhibitors of Inflammasome Signaling: IL-1-beta AlphaLISA Primary Screen; THP-1 LPS/ATP IL-1B secretion, AlphaLISA, 16 h; stronger effect = lower value; activity change, % at 57.5 µM; 360,000 tested, 4.7% active; AID 743279, 2014; in the data active means activity change below about -50%; inconclusive means mostly about -30% to -49%; further: on the % scale 0 is the no-effect control and ±100 the full control effect
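Secreted IL-1B measured by AlphaLISA bead assay after 16 h compound exposure of THP-1 cells; compounds (final up to 57.5 uM) added 1 h before LPS (250 ng/mL) and ATP (1.25 mM) stimulation; lower signal means less secretion.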
TDP1 cell noCPT = qHTS for Inhibitors of human tyrosyl-DNA phosphodiesterase 1 (TDP1): qHTS in cells in absence of CPT. DT40 Tdp1-/- hTDP1 cells, no CPT, ATP luminescence, 48 h. Potency, µM (series often up to 46.2 µM), for the others: at the highest dose activity change, negative = growth inhibition, most hits filed as inhibitors. AID 686978, 2013. 420,000 tested, 15% active; further: potency means the concentration at half of the fitted maximal effect; on the % scale 0 is the no-effect control and ±100 the full control effect; nearly all actives have a fitted effect of over 55% in size
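Cells were dispensed at 400 per well, compounds added by pin tool, plates incubated ≥48 hr at 37 °C, then CellTiter-Glo added for 30 min at room temperature before luminescence reading. Line: DT40 Tdp1-/- complemented with hTDP1; camptothecin omitted.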
TGFb SMAD3 inh = qHTS for Inhibitors of TGF-b; HepG2 CAGA-GFP TGF-b/SMAD3 reporter, GFP fluorescence, 18 h; TGF-beta stimulated, 500 pg/mL final; Potency, µM (top dose mostly 46.1 µM), for the others: top-dose activity, negative = inhibition, most hits filed as inhibitors; 410,000 tested, 1.2% active; AID 588855, 2011; further: potency means the concentration at half of the fitted maximal effect; on the % scale 0 is the no-effect control and ±100 the full control effect; nearly all actives have a fitted effect of over 65% in size
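HEPG2 CAGA-GFP, 1000 cells/well; 2 h settle, 37 C; cpd via pin tool; TGF-b 500 pg/mL final; 18 h, 37 C; GFP imaging ex488/em500-530; %Activity normalised to -TGF-b and +DMSO controls; CRC fit, curve class.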
HepG2 tox = qHTS for Inhibitors of TGF-b: Cytotox Counterscreen | 410,000 tested, 0.76% active | HepG2 CAGA-GFP viability, ATP luminescence, 18 h | Potency, µM (series often up to 46.1 µM), inactives show at the top dose activity change, negative = cytotoxicity, usual class: cytotoxic | AID 588856, 2011; further: potency means the concentration at half of the fitted maximal effect
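HepG2 CAGA-GFP cells (1000/well, DMEM with 1% FBS) received compound, then TGF-beta at 500 pg/mL final, and were incubated 18 hours at 37 degrees C. Viability was read by CellTiter-Glo luminescence. Media-only wells were set as complete cell-killing and DMSO as no toxicity.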
TDP1 cell CPT = qHTS for Inhibitors of human tyrosyl-DNA phosphodiesterase 1 (TDP1): qHTS in cells in presence of CPT; AID 686979, 2013; Potency, µM (series often up to 46.2 µM), inactives show at the top dose activity change, negative = growth inhibition, usual class: inhibitors; chicken DT40 Tdp1-/-;hTDP1 cells + 20 nM CPT, ATP luminescence, 48 h; 420,000 tested, 12% active; further: potency means the concentration at half of the fitted maximal effect; on the % scale 0 is the no-effect control and ±100 the full control effect; nearly all actives have a fitted effect of over 55% in size
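Chicken DT40 Tdp1-/- cells stably complemented with human TDP1 were seeded at 400 cells/well in medium containing 20 nM camptothecin, exposed to pin-transferred compounds, and grown at 37 °C for at least 48 hr. Viability was read as ATP luminescence.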
Active calls of the source: *; [ ] = dose if it differs, or a comment. Hits are enriched below; roughly 19% of the tested compounds scored in any of these assays. Unless noted, the call rests on the fitted dose curve; in most records, active means well fitted curve in the direction sought with a large enough effect; inconclusive means small, poorly fitted or top-dose-only effect, or another doubt; inactive means no such curve, though single readings can be large; an effect the other way counts as inactive or inconclusive.

How did CO[C@H]1CN(C)C(=O)c2ccc(NC(=O)C3CCC3)cc2OC[C@H](C)N(CC2CCCCC2)C[C@@H]1C do in these assays?
IL-1B inflam inh: 15; TDP1 cell noCPT: 21µM*; TDP1 cell CPT: inconclusive

What do the screens show for `CSc1ccccc1OCc1cc(C(=O)N(C)C2CCCc3ccccc32)no1` (configuration not stated)?
TDP1 inh: 1%; IL-1B inflam inh: 4; TDP1 cell noCPT: inconclusive; TGFb SMAD3 inh: -30%; HepG2 tox: -36%; TDP1 cell CPT: inconclusive

How did S=c1[nH]nc(-c2ccccc2)n1/N=C/C=C/c1ccco1 do in these assays?
TDP1 inh: 3%; IL-1B inflam inh: 10; TDP1 cell noCPT: inconclusive; TGFb SMAD3 inh: 2%; HepG2 tox: 0%; TDP1 cell CPT: inconclusive

How did Nc1c(N(Cc2ccco2)C(=O)COc2ccccc2Cl)c(=O)[nH]c(=O)n1Cc1ccccc1 do in these assays?
TDP1 inh: -1%; IL-1B inflam inh: 4; TDP1 cell noCPT: -18%; TGFb SMAD3 inh: -6%; HepG2 tox: -15%; TDP1 cell CPT: -6%

How did CCn1ccc(C(=O)Nc2sc3c(c2C(=O)OC)CCC3)n1 do in these assays?
TDP1 inh: -2%; IL-1B inflam inh: -18; TDP1 cell noCPT: -26%; TGFb SMAD3 inh: 16%; HepG2 tox: 3%; TDP1 cell CPT: inconclusive

How did CCCCC/C=C\C[C@@H](O)/C=C/C=C\CCC(=O)O do in these assays?
TDP1 inh: 2%

How did CC(C)c1ccc(NC(=O)c2cc3c(=O)[nH]c4ccccc4c3n2C)cc1 do in these assays?
TDP1 inh: -7%; TDP1 cell noCPT: 15µM*; TGFb SMAD3 inh: 9%; HepG2 tox: -11%; TDP1 cell CPT: 6.5µM*

Results for C/C(=N\NC(=O)c1cc(-c2cccc(OC(C)C)c2)nc2ccccc12)c1cccnc1 ?
TDP1 inh: 5%[56.1 µM]; IL-1B inflam inh: -3; TDP1 cell noCPT: inconclusive; TGFb SMAD3 inh: 1%; HepG2 tox: -29%; TDP1 cell CPT: 10µM*

How did CCOc1ccc(C2Nc3ccc4ccccc4c3-c3c2c(=O)oc2ccccc32)cc1 (configuration not stated) do in these assays?
TDP1 inh: -1%; IL-1B inflam inh: -55*; TDP1 cell noCPT: inconclusive; TGFb SMAD3 inh: 1%; HepG2 tox: -6%; TDP1 cell CPT: inconclusive

How did CCOc1ccc(NS(=O)(=O)c2ccc(C(=O)N3CCCCC3)cc2)cc1 do in these assays?
TDP1 inh: 5%; IL-1B inflam inh: 32; TDP1 cell noCPT: 13µM*; TGFb SMAD3 inh: 0%; HepG2 tox: -14%; TDP1 cell CPT: 15µM*

Results for COc1ccc(OC)c(CNC(=O)c2ccccc2NC(=O)c2nsc3ccccc23)c1 ?
TDP1 inh: 0%; TDP1 cell noCPT: inconclusive; TGFb SMAD3 inh: -19%; HepG2 tox: -12%; TDP1 cell CPT: inconclusive

Results for O=C1Cc2c(-c3ccccc3)cc(-c3cccc(Cl)c3)nc2-c2ccccc2N1 ?
IL-1B inflam inh: 0; TDP1 cell noCPT: inconclusive; TGFb SMAD3 inh: -8%; HepG2 tox: 0.89µM*; TDP1 cell CPT: 21µM*

How did CC1CN(S(=O)(=O)c2cccc(C(=O)OCC(=O)c3cccs3)c2)CC(C)O1 (configuration not stated) do in these assays?
TDP1 inh: -7%; IL-1B inflam inh: 18; TDP1 cell noCPT: -27%; TGFb SMAD3 inh: 5%; HepG2 tox: 0%; TDP1 cell CPT: -21%

How did Cc1cc(Br)c2nc(-c3ccccc3)c(Cc3cccc(Cl)c3)n2c1 do in these assays?
IL-1B inflam inh: 5; TDP1 cell noCPT: inconclusive; TDP1 cell CPT: inconclusive

Compound activity: PubChem, National Center for Advancing Translational Sciences (NCATS)
